Source: PubChem BioAssay (National Center for Advancing Translational Sciences (NCATS))
The list is not random: actives were taken first. Their share in the collection is about 0.92%.
L3MBTL1 inh = qHTS Assay for the Inhibitors of L3MBTL1. AlphaScreen L3MBTL1–H3K9me1 peptide binding. 230,000 compounds, 0.66% hits. Potency, µM (top dose mostly 57.1 µM), most hits filed as inhibitors. AID 485360, 2010; note: nearly all actives have a fitted effect of over 60% in size
Target sequence (Q9Y468 whole entry, looked up): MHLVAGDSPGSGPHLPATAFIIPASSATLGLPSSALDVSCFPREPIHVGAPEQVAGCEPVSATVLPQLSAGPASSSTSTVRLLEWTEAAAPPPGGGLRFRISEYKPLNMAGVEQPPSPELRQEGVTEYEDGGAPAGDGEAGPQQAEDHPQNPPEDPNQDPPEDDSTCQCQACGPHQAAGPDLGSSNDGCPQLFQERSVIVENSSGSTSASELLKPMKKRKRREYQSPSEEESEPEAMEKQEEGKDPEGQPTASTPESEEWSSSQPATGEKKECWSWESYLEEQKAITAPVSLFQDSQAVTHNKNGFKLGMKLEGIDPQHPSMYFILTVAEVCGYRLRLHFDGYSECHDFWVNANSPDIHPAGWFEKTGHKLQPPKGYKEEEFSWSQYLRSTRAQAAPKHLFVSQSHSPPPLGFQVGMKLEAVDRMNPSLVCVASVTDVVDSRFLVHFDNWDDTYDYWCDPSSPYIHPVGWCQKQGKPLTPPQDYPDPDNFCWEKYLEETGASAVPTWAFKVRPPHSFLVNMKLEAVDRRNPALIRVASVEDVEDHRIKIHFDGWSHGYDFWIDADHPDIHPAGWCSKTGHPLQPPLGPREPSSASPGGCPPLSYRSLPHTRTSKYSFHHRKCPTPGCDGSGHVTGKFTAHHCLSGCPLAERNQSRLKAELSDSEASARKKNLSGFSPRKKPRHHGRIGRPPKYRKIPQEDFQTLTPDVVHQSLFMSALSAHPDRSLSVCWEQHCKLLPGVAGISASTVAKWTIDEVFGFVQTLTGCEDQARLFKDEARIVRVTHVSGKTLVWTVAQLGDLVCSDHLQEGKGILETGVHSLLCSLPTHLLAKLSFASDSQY
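L3MBTL1 50 nM + b-AHA-H3(1-15)K9me1 75 nM, 30 min RT; compound added, 30 min RT; streptavidin donor/Ni-chelate acceptor beads 10 ug/mL each final, 30 min RT dark; AlphaScreen read.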
APEX1 inh = qHTS Assay for Inhibitors of the Human Apurinic/apyrimidinic Endonuclease 1 (APE1) | DNA repair nuclease/redox regulator APEX1 (Homo sapiens), P27695 | recombinant APE1, TAMRA/BHQ-2 abasic DNA cleavage fluorescence | Potency, µM (doses to about 65.8 µM), actives largely listed as inhibitors | 350,000 compounds, 0.35% hits; note: nearly all actives have a fitted effect of over 55% in size
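Quantitative HTS: incision of a TAMRA/BHQ-2 double-stranded substrate bearing a tetrahydrofuran abasic site by 0.75 nM APE1 raises fluorescence. Substrate 50 nM final, added after 15 min compound preincubation at room temperature; progress as third-minus-first kinetic read difference.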
RECQ1 inh-1 = qHTS Assay for Inhibitors of RecQ-Like Dna Helicase 1 (RECQ1) | RECQ1 DNA unwinding, red fluorescence kinetic read | Potency, µM (top dose mostly 57.3 µM), hits mostly inhibitors | 240,000 compounds, 0.54% hits | AID 2549, 2010; note: nearly all actives have a fitted effect of over 30% in size
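RECQ1T1 50 nM; forked duplex (20 bp + 30-nt ss tails) 200 nM, ATP 2 mM final; pH 8.0, 2 mM MgCl2, 2.5 ug/ml poly(dI-dC); 15 min compound preincubation; discontinuous kinetic read over 2 h at RT.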
WRN helicase inh = qHTS for Inhibitors of WRN Helicase; Bifunctional 3'-5' exonuclease/ATP-dependent helicase WRN (Homo sapiens), Q14191; WRN helicase unwinding, fluorescent forked duplex, kinetic; Potency, µM (series often up to 114 µM), usual class: inhibitors; 360,000 compounds, 0.46% hits; AID 651768, 2012; note: nearly all actives have a fitted effect of over 55% in size
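Fluorescence dequenching readout, ex 525 nm/em 598 nm, kinetic mode: forked duplex DNA (100 nM final) with adjacent fluorophore and quencher unwound by WRN (20 nM final) with 2 mM ATP. Compound preincubation 15 min, room temperature.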
BLM inh = qHTS Assay for Inhibitors of Bloom's syndrome helicase (BLM) | AID 2528, 2010 | recombinant BLM DNA unwinding, fluorescence dequenching | Potency, µM (series often up to 56.1 µM), actives largely listed as inhibitors | 350,000 compounds, 0.2% hits | RecQ-like DNA helicase BLM (Homo sapiens), P54132; note: nearly all actives have a fitted effect of over 35% in size
RECQ1 inh conf = Confirmation qHTS Assay for Inhibitors of RecQ-Like Dna Helicase 1 (RECQ1); Potency, µM (series often up to 229 µM), most hits filed as inhibitors; 610 compounds, 28% hits; shares compounds with RECQ1 inh-1; RECQ1 helicase DNA unwinding, fluorescence; note: nearly all actives have a fitted effect of over 45% in size
RECQ1 ADP FP = Counterscreen for RECQ1 Inhibitors: ADP Fluorescence Polarization Displacement Assay. shares compounds with RECQ1 inh-1. ADP fluorescence polarization displacement counterscreen. Potency, µM (titrated, usually from 228 µM), actives largely listed as inhibitors. 530 compounds, 27% hits; note: nearly all actives have a fitted effect of over 45% in size
RECQ1 inh-2 = Confirmation qHTS Assay for Inhibitors of RecQ-Like Dna Helicase 1 (RECQ1) - Round 2 Cherry Picks; AID 504841, 2011; Potency, µM (doses to about 119 µM), usual class: inhibitors; 1,100 compounds, 15% hits; shares compounds with RECQ1 inh-1; recombinant RECQ1 DNA unwinding, red fluorescence; note: nearly all actives have a fitted effect of over 50% in size
Large screens that a line does not name were inactive (follow-up assays come after a bar, where shown). Calls come from the whole dose curve; as a rule, active = well fitted curve in the direction sought with a large enough effect; inconclusive = small, poorly fitted or top-dose-only effect, or another doubt; inactive = no such curve, though single readings can be large; an effect the other way counts as inactive or inconclusive.

COc1ccc(/C=C2/SC(=O)N(CCC(=O)Nc3ccc(C)cc3)C2=O)cc1OC	none (no result: WRN helicase inh)
CC[C@H](C)[C@H](NC(=O)[C@H](N)Cc1ccc(O)cc1)C(=O)N[C@@H](CC(N)=O)C(=O)N[C@@H](CC(C)C)C(=O)N[C@H](C(=O)N[C@@H](C(=O)N[C@@H](CCCN=C(N)N)C(=O)N[C@@H](CCC(N)=O)C(=O)N[C@@H](CCCN=C(N)N)C(=O)N[C@H](Cc1ccc(O)cc1)C(N)=O)[C@@H](C)O)[C@@H](C)CC	none (no result: L3MBTL1 inh, WRN helicase inh)
COc1ccccc1NC1=C(NC(C)=O)C(=O)c2ccccc2C1=O	L3MBTL1 inh inconclusive
O=C1c2ccccc2C(=O)N1Nc1ccccc1	none
O=C(N/N=C/c1cc(Br)c(O)c(Br)c1O)c1ccc2c(c1)OCCO2	none (no result: L3MBTL1 inh, RECQ1 inh-1)
O=C(Nc1cccc(S(=O)(=O)N2CCOCC2)c1)[C@@H]1CCCN1S(=O)(=O)c1ccc(Cl)cc1	none | RECQ1 inh conf inactive | RECQ1 ADP FP inactive
CCOc1ccc(C=C2SC(=O)N(CCN)C2=O)cc1	none (no result: L3MBTL1 inh, WRN helicase inh)
O=C(/C=C/c1ccco1)N1CCCC(c2ccccc2)C1 (stereo unspecified)	RECQ1 inh-1 inconclusive | RECQ1 inh-2 inconclusive
COc1cc(/C=C2\SC(N)=NC2=O)ccc1OCC(=O)Nc1ccc(C)cc1	RECQ1 inh-1 inconclusive | RECQ1 inh-2 inconclusive
Cc1ccccc1OC1C=CC(C#Cc2ccc(Br)cc2)OC1CO (stereo unspecified)	APEX1 inh inconclusive (no result: L3MBTL1 inh, WRN helicase inh)
C/C=C/C/C=C/CCC(=O)[C@H]1O[C@H]1C(N)=O	none (no result: L3MBTL1 inh, WRN helicase inh, BLM inh)
CCOc1ccc(-n2c(=O)c3sc4ccccc4c3n(Cc3ccc(F)cc3)c2=O)cc1	none (no result: L3MBTL1 inh, APEX1 inh, RECQ1 inh-1, WRN helicase inh)
COc1ccc(-c2csc(/C(C#N)=C\c3ccc(O)c([N+](=O)[O-])c3)n2)cc1OC	WRN helicase inh inconclusive
Cc1ccc(NC(=O)c2ccccc2NS(=O)(=O)c2ccc(Cl)s2)cc1	RECQ1 inh-1 40µM | RECQ1 inh-2 inactive
CCn1c(SCC(=O)Nc2nc(-c3ccccc3)cs2)nnc1-c1ccccc1	none | RECQ1 inh conf inconclusive | RECQ1 ADP FP inactive
Cc1sc(NC(=O)c2ccco2)c(C(c2cccnc2)N2CCN(c3ccc(F)cc3)CC2)c1C (stereo unspecified)	RECQ1 inh-1 40µM | RECQ1 inh-2 inconclusive
COC(=O)c1ccccc1NC(=O)COC(=O)c1ccco1	L3MBTL1 inh inconclusive, WRN helicase inh inconclusive
Cc1cc(C)c2nc(-c3ccccn3)cc(C(=O)Nc3ccc(S(=O)(=O)Nc4cc(C)on4)cc3)c2c1	APEX1 inh inconclusive, RECQ1 inh-1 25µM, WRN helicase inh 56µM, BLM inh inconclusive | RECQ1 inh-2 inconclusive
CCn1c(SCC(=O)c2ccc(O)c(O)c2)nnc1-c1ccc(C)cc1	L3MBTL1 inh inconclusive, APEX1 inh inconclusive, RECQ1 inh-1 10µM, WRN helicase inh 13µM | RECQ1 inh conf inconclusive | RECQ1 ADP FP inactive | RECQ1 inh-2 inconclusive
CC(C)(C)c1ccc(S(=O)(=O)/N=C2\C=C(NS(=O)(=O)c3ccccc3)C(=O)c3ccccc32)cc1	WRN helicase inh inconclusive (no result: L3MBTL1 inh, RECQ1 inh-1)
CC(=O)Oc1ccc(C(=O)Nc2cccc(C(=O)c3cccc(NC(=O)c4ccc(OC(C)=O)cc4)c3)c2)cc1	RECQ1 inh-1 14µM, WRN helicase inh inconclusive | RECQ1 inh-2 inconclusive
CC(C)Cc1nnc(NC(=O)Cc2cccs2)s1	L3MBTL1 inh inconclusive, APEX1 inh inconclusive, RECQ1 inh-1 inconclusive, WRN helicase inh inconclusive | RECQ1 inh-2 56µM
C=CSc1sc(Cl)c(N2CCOCC2)c1[N+](=O)[O-]	none
